Potency and activity change, negative = inhibition data for 102 compounds are collected here from PubChem BioAssay AID504832 (National Center for Advancing Translational Sciences (NCATS), 2011).

Out of some 310,000 compounds screened, about 18,000 (5.8%) were called active. A call without a number means that no potency is given here. About 22% were inconclusive and are not listed. This is one part of a sample in which actives are shown more often than they occur. Values without a mark were called inactive. Calls follow the shape of the dose curve; as a rule, active = well fitted inhibition curve with a large enough effect; inconclusive = small, poorly fitted or top-dose-only effect, or another doubt; inactive = no such curve, though single readings can be large or run the other way.
Potency is read from the fitted curve at half-maximal effect.

The nature of the test: Primary qHTS for delayed death inhibitors of the malarial parasite plastid, 48 hour incubation. As to conditions: P. falciparum luciferase growth in erythrocytes; series mostly up to 28.7 µM. The procedure, abridged:
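Cell-based growth assay: transgenic P. falciparum expressing firefly luciferase, cultured in red cells within RPMI 1640 containing 0.5% w/v Albumax, 24 mM bicarbonate and gentamycin. A drop in luciferase activity indicates inhibition.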
As for `Cc1nnc(SCC(=O)NCc2ccccc2)s1`, the Potency result is “inactive”.
As for `CCCCC[C@H]1CN(C2CCCCC2)C(=O)[C@@H]1CC(=O)NCc1ccc(OC)cc1`, the Potency result was “inactive”.
Same read-out and setting: to `COc1cc(OC)c(S(=O)(=O)Nc2ccccc2C(=O)O)cc1S(=O)(=O)Nc1ccccc1C(=O)O` belongs “inactive”; to `CS(=O)(=O)Nc1ccc(C2=NN(S(C)(=O)=O)C(c3cccs3)C2)cc1` (configuration not stated), “inactive”; to `CCCCCCCNC(=O)C1(CC2CC(c3cccc(Br)c3)=NO2)CCN(C(=O)c2cc(OCC)c(OCC)c(OCC)c2)CC1` (configuration not stated), 0.657 µM (active).
Still for that read-out and setting: for `Cc1c(CN2CCC(n3nccc3NC(=O)CCc3ccccc3)CC2)cnn1C` the value was “inactive”; for `CCN(C(=O)c1cc([N+](=O)[O-])ccc1NCc1cccnc1)c1ccccc1`, “inactive”.
With `O=C(N/C(=C\c1ccc([N+](=O)[O-])cc1)C(=O)N1CCOCC1)c1cccc(Br)c1`, the Potency result was “inactive”.
The same measure, in the same setting: for `CCC(=O)NC(=S)Nc1ccc(NC(=O)c2ccco2)c(Cl)c1` the value was “inactive”; for `CCOC(=O)C1=C(C)NC(=O)N(C(C)=O)C1c1ccc(Cl)cc1` (configuration not stated), 5.22 µM (active).
Still for that read-out and setting: to `COc1ccc(C(=O)OCC(=O)c2ccc(Cl)s2)c(OC)c1OC` belongs “inactive”; to `COc1ccc(OCC(=O)NCCS(=O)(=O)N2CCN(c3ccc(F)cc3)CC2)cc1`, “inactive”; to `CCN(CC)S(=O)(=O)c1ccc(N2CCOCC2)c(NC(=O)C2COc3ccccc3O2)c1` (configuration not stated), “inactive”.
Same read-out and setting: for `CN(CC(=O)Nc1cccc(F)c1)CC(=O)Nc1cccc([N+](=O)[O-])c1` the value was “inactive”; for `CCc1ccc(NC(=O)Cn2nnc(C(=O)NCc3ccc(OC)cc3)c2N)cc1`, “inactive”.
Turning to `CC(C)c1ccc(N2CCN(C(=O)c3ccccc3NC(=O)/C=C(\C(=O)O)c3ccccc3)CC2)cc1`, the Potency is 13.1 µM (active).
For the compound `COc1ccc(-c2cc(C(=O)N(C)CC(=O)Nc3ccccc3Cl)c3ccccc3n2)cc1OC`, the Potency is 13.1 µM (active).
Same read-out and setting: to `CCOC(=O)CSc1nc2c(c(=O)n(Cc3ccccc3Cl)c(=O)n2C)n1C` belongs “inactive”.
On the same count and under the same terms, to `COc1ccc2cc(C3=CC(=O)C[C@H](c4ccc5c(c4)OCO5)C3)ccc2c1` belongs “inactive”; to `O=C1Nc2cc(C(=O)N3CCN(c4ccc(F)cc4)CC3)ccc2NC1CSCc1cccc(F)c1` (configuration not stated), “inactive”.
Consider `Cc1ccc(CNCc2ccc3c(c2)OCO3)c(C)c1`, for which the Potency entry is “inactive”.
Still for that read-out and setting: for `COc1ccc(CNC(=O)Cc2ccc(-c3ccccc3)cc2)cc1OC` the value was “inactive”.
On to `CN1C(C(=O)NCC2CC2)CC2Cn3c(nc4ccccc43)C21` (configuration not stated), for which the Potency result was “inactive”.
In the case of `CCN(CC(=O)N1CCCC1)S(=O)(=O)c1ccc(F)cc1`, the Potency result was “inactive”.
On the same count and under the same terms, to `O=C(COC(=O)c1ccccc1F)Nc1cc(S(=O)(=O)N2CCOCC2)ccc1N1CCCC1` belongs “inactive”; to `CC(C)(CNC(=O)Cc1ccc(Cl)cc1Cl)N1CCOCC1`, “inactive”; to `Cc1cc(C)c(S(=O)(=O)c2ccc(F)cc2C)c(=O)[nH]1`, “inactive”.
Still for that read-out and setting: to `COc1ccc(NC(=O)NNC(=O)COc2cc(C)c(Cl)c(C)c2)c(OC)c1` belongs “inactive”.
`O=C(CN1CCN(S(=O)(=O)/C=C/c2ccccc2)CC1)Nc1ccc(N2CCOCC2)cc1`: the Potency result was “inactive”.
On to `CCOc1cccc(=NC2CCCCC2)c2c(C)[nH]c(C)c12`, for which the Potency was 2.33 µM (active).
The same measure, in the same setting: for `O=C(NCCN1CCOCC1)c1ccc2c(c1)ncn2C1CCCC1` the value was “inactive”.
On the same count and under the same terms, to `Cc1nc2ccccc2c(=O)n1Cc1ccc([N+](=O)[O-])cc1` belongs “inactive”.
On the same count and under the same terms, to `Cn1c(=N)n(CC(O)c2ccccc2)c2ccccc21` (configuration not stated) belongs “inactive”.
For the compound `Cc1[nH]c2ccccc2c1C(=O)CN1CC(C)CC(C)C1` (configuration not stated), the Potency result is “inactive”.
For the compound `CC(C)Oc1ccc(CCC(=O)NNC(=S)NCc2ccccc2)cc1`, the Potency is 1.65 µM (active).
On the same count and under the same terms, to `COc1ccc(-c2onc3ccc(C(C)=O)cc23)cc1` belongs “inactive”; to `Cc1c(NC(=O)c2c([N+](=O)[O-])cnn2C)c(=O)n(-c2ccccc2)n1C`, “inactive”.
Regarding `CSCCC(NC(=O)c1ccccc1)C(=O)N1CCCCCCC1` (configuration not stated), the Potency entry was “inactive”.
As to `COc1ccc(C(=O)NC(C)CCc2ccccc2)c(OC)c1` (configuration not stated), the activity change, negative = inhibition was -23.8% [at 0.00184 µM].
For `CC1(C)CC(=O)C2=C(C1)Nc1cc(C(=O)c3ccccc3)ccc1NC2c1ccccn1` (configuration not stated), the Potency result is “inactive”.
Consider `Cc1nnc(SCC(=O)N2c3ccccc3C(C)(c3ccc(Cl)cc3)CC2(C)C)s1` (configuration not stated), for which the Potency was 10.4 µM (active).
Still for that read-out and setting: for `CCOc1ccc(NC(=O)CCC(=O)NNC(=O)NC2CCCCC2)cc1` the value was “inactive”; for `Cc1ccc(-c2nn(-c3ccccc3)cc2/C=C2\SC(=S)N(CCCCCC(=O)O)C2=O)o1`, 4.65 µM (active); for `CC1CCCN(CC(=O)Nc2cc(Cl)ccc2Oc2ccccc2)C1` (configuration not stated), 14.7 µM (active).
Same read-out and setting: to `O=C(Nc1ccc(S(=O)(=O)Nc2ncccn2)cc1)C12CC3CC(CC(C3)C1)C2` belongs “inactive”.
As for `CCC1CCCCN1C(=S)Nc1ccc(S(=O)(=O)Nc2ncccn2)cc1` (configuration not stated), the Potency result is “inactive”.
Regarding `O=C(Nc1ccccc1)N1CCN(C(=O)Nc2ccccc2)CC1`, the Potency entry was “inactive”.
As for `Cc1cccc(-n2c(C)cc(/C=N/NC(N)=S)c2C)c1`, the Potency result is “inactive”.
Still for that read-out and setting: to `CC(C(=O)c1ccc(-c2ccccc2)cc1)[n+]1cccc(Br)c1` (configuration not stated) belongs “inactive”.
For `CCOC(=O)C1CCN(C(=O)C2CCN(S(=O)(=O)c3c(C)noc3C)CC2)CC1`, the Potency entry is “inactive”.
Same read-out and setting: for `O=c1onc(-c2cccs2)n1Cc1ccccc1` the value was “inactive”; for `COc1ccc(-c2cc(=O)oc3cc(OC(C)C(=O)NCC4CCC(C(=O)O)CC4)ccc23)cc1` (configuration not stated), “inactive”; for `COC(=O)c1cc(CNC(=O)CC(C)c2ccccc2)ccc1OC` (configuration not stated), “inactive”.
Turning to `Cc1cccc(OC(C)C(=O)N2CCc3ccccc3C2)c1` (configuration not stated), the Potency entry is “inactive”.
Same read-out and setting: to `N=C(N)SCc1cccc2ccccc12` belongs 9.28 µM (active); to `COc1cccc(N2CC(C(=O)Nc3c(C)cccc3C)CC2=O)c1` (configuration not stated), “inactive”; to `COc1cccc(C(O)c2nc3ccccc3n2C)c1` (configuration not stated), “inactive”.
On the same count and under the same terms, to `CCCCNC(=O)Cn1nc(C)c(S(=O)(=O)N2CCOCC2)c1C` belongs “inactive”; to `COc1ccc(OC)c(NC(=O)C2CCCN2S(=O)(=O)c2cccc3nsnc23)c1` (configuration not stated), “inactive”.
For `CC1CC(=S)Nc2ccccc2N1Cc1ccccc1` (configuration not stated), the Potency is 10.4 µM (active).
The same measure, in the same setting: for `O=C(Nc1cccc(Cl)c1Cl)c1ccccc1NC(=O)C1CC=CCC1C(=O)O` (configuration not stated) the value was “inactive”.
On the same count and under the same terms, to `Cc1[nH]c2ccccc2c1C(=O)COC(=O)C(C)C` belongs “inactive”; to `CC(=O)Nc1ccc(S(=O)(=O)N(C)c2nc3ccccc3nc2Cl)cc1`, “inactive”.
Still for that read-out and setting: for `Cn1c(SCC(=O)Nc2ccc(N3CCOCC3)cc2)nnc1C(F)(F)F` the value was “inactive”.
`CCN(C(=O)COC(=O)c1cc(S(=O)(=O)N2CCc3ccccc32)ccc1OC)C1CCS(=O)(=O)C1` (configuration not stated): the Potency entry is “inactive”.
Take `C=CCOc1ccc(/C=C/C(=O)OCC(=O)NC(C)c2ccc(F)cc2)cc1` (configuration not stated): the Potency entry was “inactive”.
On the same count and under the same terms, for `COc1ccc(-c2nn(-c3ccccc3)cc2C(=O)Nc2nccs2)cc1OC` the value was 13.1 µM (active); for `CC(Sc1nnc(C2CC2)n1C1CC1)C(=O)Nc1ccc(C(N)=O)cc1` (configuration not stated), “inactive”; for `Cc1ccccc1Nc1nc(-c2cccnc2)cs1`, “inactive”.
Same read-out and setting: to `CN(C)C(=O)Oc1ccc2c(c1)O/C(=C\c1ccccc1)C2=O` belongs “inactive”; to `O=C(Nc1cccc(S(=O)(=O)NC2=NCCC2)c1)C1CCCCC1`, “inactive”.
Same read-out and setting: to `Cc1cc2oc(=O)cc(CN3CCN(S(=O)(=O)c4cccs4)CC3)c2cc1C(C)C` belongs 10.4 µM (active); to `O=C(CCc1ccccc1)NCc1cccnc1`, “inactive”; to `CCN(CC(=O)Nc1c(F)cccc1F)C(=O)c1ccc(-c2ccccc2)cc1`, “inactive”.
Consider `C/C(=N\NC(=S)NC(C)C)c1ccc(C(C)(C)C)cc1`, for which the Potency entry is “inactive”.
For the compound `COc1cccc(N(C(=O)c2snc(C(N)=O)c2N)C(C(=O)NCC2CCCO2)c2c[nH]c3ccccc23)c1` (configuration not stated), the Potency was 9.28 µM (active).
On the same count and under the same terms, to `COc1cccc(CNC(=O)COc2cc(O)c3c(c2)OC(C)(C)CC3=O)c1` belongs “inactive”.
On to `COCCN(CCOC)C(=S)Nc1ccccc1Cl`, for which the Potency entry was “inactive”.
With `CC(Oc1cc2oc(=O)c3c(c2cc1Cl)CCCC3)C(=O)NCc1ccncc1` (configuration not stated), the Potency entry is “inactive”.
Regarding `CCCOc1ccc(N/C=C/C(=O)C(C)(C)C)cc1`, the Potency result was “inactive”.
Take `COC(=O)c1sc(N2CCN(Cc3ccccc3)CC2)nc1N`: the activity change, negative = inhibition is -6.08% [at 0.00184 µM].
As to `CC1Cc2ccccc2N1S(=O)(=O)c1cccc(C(=O)NCC(c2ccco2)N2CCCC2)c1` (configuration not stated), the Potency was 11.7 µM (active).
Same read-out and setting: for `Cc1cccc(C)c1NC(=O)COC(=O)c1ccccc1O` the value was “inactive”.
Consider `COC(=O)c1ccc(CSc2ccc(S(=O)(=O)N3CCCCC3)cn2)cc1`, for which the Potency entry is “inactive”.
The same measure, in the same setting: for `Cc1ccc2nc(NC3=NCN(CCc4ccccc4)CN3)nc(C)c2c1` the value was “inactive”; for `O=C(CC1NCCNC1=O)Nc1ccc(Oc2ccccc2)cc1` (configuration not stated), “inactive”; for `Cc1onc(-c2ccccc2)c1C(=O)N=C(N)c1ccc(Cl)cc1`, “inactive”.
For `CCOC(=O)c1sc(NC(=O)C2CSC3(C)CCC(=O)N23)nc1C` (configuration not stated), the Potency entry is “inactive”.
Consider `CCOC(=O)c1sc(NC(=O)CSc2nc3c(c(=O)n2-c2ccccc2)SCC3)c(C(=O)OCC)c1C`, for which the Potency was 1.65 µM (active).
`COc1ccccc1C(=O)NC(=S)NC12CC3CC(CC(C3)C1)C2`: the Potency result was “inactive”.
Still for that read-out and setting: to `Cc1ccc(-c2nnc(Nc3ccc(C(=O)N(C)C)cc3)c3ccccc23)cc1S(N)(=O)=O` belongs 9.28 µM (active); to `c1ccc(Cc2ccc(OCCn3ccnc3)cc2)cc1`, 9.28 µM (active); to `CCc1nccn1CCC(=O)N1CCCC(N2CCN(c3ccccc3F)CC2)C1` (configuration not stated), “inactive”.
Turning to `Cc1ccc(S(=O)(=O)CCC(=O)OCC(=O)N(C)C2CCS(=O)(=O)C2)cc1` (configuration not stated), the Potency result is “inactive”.
Same read-out and setting: for `CCOC(=O)N1CCN(S(=O)(=O)c2ccc(Br)cc2)CC1` the value was “inactive”; for `CN1CCN(NC(=O)Nc2ccc(Br)cc2)CC1`, “inactive”; for `Cc1nc2nc(C)c(NS(=O)(=O)c3ccc(C(C)(C)C)cc3)c(=O)n2[nH]1`, “inactive”.
As for `COC(=O)c1ccccc1NC(=O)CSc1nc2c(c(=O)[nH]1)CCC2`, the Potency result was “inactive”.
Same read-out and setting: to `NC(=O)c1ccc(Nc2ccc3nonc3c2[N+](=O)[O-])cc1` belongs “inactive”.
The same measure, in the same setting: to `CCN1C(=O)/C(=c2\s/c(=C3\Sc4ccccc4N3C)c(=O)n2C)N(C)C1=S` belongs “inactive”; to `C[C@H](NC(=O)C1CC(=O)N(c2ccc3c(c2)OCCO3)C1)C(=O)N1CCC(C(=O)O)CC1` (some centres not stated), “inactive”; to `CC1CN(C2CCCCC2)c2nc3c(c(=O)n(C)c(=O)n3C)n2C1` (configuration not stated), “inactive”.
